Results: PubChem BioAssay (NCATS)
Values without a mark were called inactive. Records with an inconclusive call do not appear. Some of the results follow. Activity calls are given as the source filed them. Unless noted, calls come from the whole dose curve; as a rule, active = well fitted curve in either direction with a large enough effect (not every such curve was filed as active); inconclusive = small, poorly fitted or top-dose-only effect, or another doubt; inactive = flat fitted curve, though single readings scatter.

Legend:
[1] = qHTS Assay for Inhibitors of Fructose-1,6-bisphosphate Aldolase from Giardia Lamblia: Coupling assay counterscreen confirmation (AID 2795; active = well fitted inhibition curve with a large enough effect; note: % is set by controls: 0 for no effect and ±100 for the full control effect; nearly all actives have a fitted effect of over 55% in size)
Summary of the method: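 Fluorescence (excitation 525 nm, emission 598 nm) reports signal from the coupled glyceraldehyde-3-phosphate dehydrogenase system with an AmpLite Red detection kit. Compounds up to 57.5 uM final were incubated 10 min, then 20 min after substrate addition, both at room temperature.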

[2] = target: Lysosomal acid glucosylceramidase (Homo sapiens) (UniProt P04062); experiment: Glucocerebrosidase-p2 (AID 348; in the data active = potency below about 10 µM; note: potency is the fitted concentration of half-maximal effect); settings: purified GBA, blue fluorogenic substrate, 40 min
Sequence of Lysosomal acid glucosylceramidase (Homo sapiens) (P04062 whole entry, looked up): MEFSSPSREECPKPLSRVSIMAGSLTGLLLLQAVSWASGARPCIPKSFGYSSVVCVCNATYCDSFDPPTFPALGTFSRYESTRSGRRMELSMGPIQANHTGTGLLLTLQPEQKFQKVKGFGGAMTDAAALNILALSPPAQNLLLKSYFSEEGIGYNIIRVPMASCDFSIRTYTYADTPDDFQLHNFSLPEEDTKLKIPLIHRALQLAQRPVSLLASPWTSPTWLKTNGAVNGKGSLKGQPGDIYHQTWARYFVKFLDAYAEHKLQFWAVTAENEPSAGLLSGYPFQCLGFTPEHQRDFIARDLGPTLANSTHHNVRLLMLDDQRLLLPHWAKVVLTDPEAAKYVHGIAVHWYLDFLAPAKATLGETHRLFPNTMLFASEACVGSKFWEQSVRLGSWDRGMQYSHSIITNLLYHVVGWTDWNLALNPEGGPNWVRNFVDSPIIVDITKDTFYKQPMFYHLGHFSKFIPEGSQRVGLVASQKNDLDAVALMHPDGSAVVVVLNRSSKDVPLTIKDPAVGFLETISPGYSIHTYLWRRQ
Summary of the method: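 Normal human glucocerebrosidase (0.2 nM) with blue fluorogenic substrate (80 uM final) in citrate/phosphate pH 5.9 with 10mM sodium taurocholate, 0.01% tween-20; 40 min RT, NaOH/glycine stop; fluorescence Ex 365/Em 440; AC50 from a titration from 0.6 nM upwards.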

[3] = AP1 Signaling Pathway (AID 357); settings: ME-180 AP-1-bla reporter, EGF-induced, beta-lactamase ratio, 5 h; at 7.69 µM (top of the series) unless noted;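 note: ME-180 reporter cells stimulated with EGF at its EC50 level; % is set by controls: 0 for no effect and ±100 for the full control effect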
Summary of the method: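 Read-out was the 460nm/530nm emission ratio (excitation 405nm) after CCF4 loading for 2.5 hours at room temperature. Cells carried an AP-1-driven beta-lactamase reporter, were stimulated with EC50 EGF plus compound for 5 hours, and AC50 values came from titrations.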

[4] = target: Cytochrome P450 1A2 (Homo sapiens) (UniProt P05177); experiment: p450-cyp1a2 (AID 410; calls by dose curve; note: potency is the fitted concentration of half-maximal effect;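 for activity change, negative = inhibition: -100% = full effect of reference inhibitor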)
Sequence of Cytochrome P450 1A2 (Homo sapiens) (P05177 whole entry, looked up): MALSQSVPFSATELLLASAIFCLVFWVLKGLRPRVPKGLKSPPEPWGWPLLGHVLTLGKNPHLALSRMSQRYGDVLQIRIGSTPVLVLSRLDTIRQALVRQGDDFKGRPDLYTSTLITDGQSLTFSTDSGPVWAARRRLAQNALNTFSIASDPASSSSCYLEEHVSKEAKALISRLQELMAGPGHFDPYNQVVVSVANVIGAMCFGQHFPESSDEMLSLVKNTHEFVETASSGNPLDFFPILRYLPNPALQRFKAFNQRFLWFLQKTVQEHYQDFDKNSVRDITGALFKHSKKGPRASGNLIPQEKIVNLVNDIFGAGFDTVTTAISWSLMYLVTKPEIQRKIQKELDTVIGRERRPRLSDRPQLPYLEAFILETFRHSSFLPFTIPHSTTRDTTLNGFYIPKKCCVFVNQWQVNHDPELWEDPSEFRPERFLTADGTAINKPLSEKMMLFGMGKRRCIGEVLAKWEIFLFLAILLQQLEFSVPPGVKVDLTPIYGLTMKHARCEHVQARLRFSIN
Summary of the method: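 20nM CYP1A2, 100uM Luciferin-ME (=Km), 100mM KPO4; cpd 10 min RT; +NADPH regen, 60 min RT; stop/detect 20 min; luminescence. Normalized to furafylline 57 uM = full inhibition.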

[5] = NFAT Signaling Pathway (AID 444); settings: Jurkat NFAT-bla M1, carbachol, beta-lactamase ratio, 5 h; at 7.69 µM (top of the series) unless noted;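 note: carbachol stimulus at about its EC50 of 1 µM final; % is set by controls: 0 for no effect and ±100 for the full control effect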
Summary of the method: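 Read-out: CCF4 FRET ratio (460 nm/530 nm) after 1 h RT dye loading, used for %activity and AC50 from titration series. Cells: Jurkat NFAT-β-lactamase/M1 line, treated with compound plus 1 uM carbachol for 5 h, 37 °C.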

[6] = Stat Signaling Pathway (AID 446); settings: ME-180 (cervical carcinoma) SIE beta-lactamase reporter, IL-6 stimulated, 5 h; at 7.69 µM (top of the series) unless noted;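 note: ME-180 cervical cancer cells given 40 pM IL-6 alongside compound; SIE-controlled beta-lactamase reporter measured as 460/530 nm FRET emission ratio; % is set by controls: 0 for no effect and ±100 for the full control effect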
Summary of the method: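 Overnight-plated ME-180 cells bearing a STAT Inducible Element beta-lactamase reporter; 5 h co-exposure to compound and 40 pM IL-6; values normalized to 300 pM IL-6 and 125 nM JAK inhibitor controls.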

[7] = target: Glucocorticoid receptor (Homo sapiens) (UniProt P04150); experiment: GR-GFP Redistribution (AID 450;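 active = compounds whose dose series gives a full or clear partial fitted curve of increased nuclear translocation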; note: potency is the fitted concentration of half-maximal effect); settings: U2OS GR-GFP nuclear translocation, laser cytometry, 2 h
Sequence of Glucocorticoid receptor (Homo sapiens) (P04150 whole entry, looked up, the tested form may be a part): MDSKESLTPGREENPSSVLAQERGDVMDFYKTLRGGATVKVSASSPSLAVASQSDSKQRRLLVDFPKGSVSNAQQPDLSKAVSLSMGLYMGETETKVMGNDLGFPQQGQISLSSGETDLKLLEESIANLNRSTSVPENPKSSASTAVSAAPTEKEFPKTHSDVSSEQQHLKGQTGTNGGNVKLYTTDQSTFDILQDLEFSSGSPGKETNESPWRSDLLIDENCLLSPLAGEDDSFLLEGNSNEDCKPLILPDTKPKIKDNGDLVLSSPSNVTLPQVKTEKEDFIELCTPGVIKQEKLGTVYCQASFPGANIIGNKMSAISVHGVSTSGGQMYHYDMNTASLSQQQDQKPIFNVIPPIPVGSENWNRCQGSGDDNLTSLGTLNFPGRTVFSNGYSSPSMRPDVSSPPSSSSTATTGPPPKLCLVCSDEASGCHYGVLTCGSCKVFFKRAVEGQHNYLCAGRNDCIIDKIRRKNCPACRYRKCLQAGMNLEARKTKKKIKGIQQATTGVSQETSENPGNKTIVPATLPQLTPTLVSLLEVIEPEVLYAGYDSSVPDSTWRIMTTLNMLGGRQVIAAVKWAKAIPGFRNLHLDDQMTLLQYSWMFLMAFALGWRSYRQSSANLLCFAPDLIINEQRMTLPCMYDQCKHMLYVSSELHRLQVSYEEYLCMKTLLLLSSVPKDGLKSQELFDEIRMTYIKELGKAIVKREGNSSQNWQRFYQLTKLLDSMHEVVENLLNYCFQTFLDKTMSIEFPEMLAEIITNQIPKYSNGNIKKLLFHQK

[8] = target: Glucocorticoid receptor (Homo sapiens) (UniProt P04150); experiment: GR-EFC Redistribution (AID 451; calls by dose curve; note: potency is the fitted concentration of half-maximal effect); settings: CHO-K1 GR-EFC translocation, beta-gal luminescence, 2 h
Summary of the method: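 Translocation of GR-ED fusion to nuclear EA restores b-gal, read by luminescence after 1 h room-temperature detection. Engineered CHO-K1 biosensor cells, 1,000/well, exposed 2 h at 37 C to titrations up to 46 uM final.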

[9] = target: Mitogen-activated protein kinase 10 (Mus musculus) (UniProt Q61831); experiment: JNK3 AlphaScreen Assay (AID 530);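 note: kinase came from lysate of stimulated human HepG2 cells; signal reports phosphorylation of biotinylated GST-cJun 1-79 at Ser73 with 10 µM ATP; % is set by controls: 0 for no effect and ±100 for the full control effect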
Summary of the method: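 Kinase buffer: 20 mM Tris-HCl pH 7.6, 10 mM MgCl2, 1 mM DTT, 0.1 mM Na3VO4, 0.01% Tween-20; ATP 10 uM. Substrate biotin-GST-cJun(1-79), enzyme from activated HepG2 lysates. Detection by Ser73 phospho-antibody AlphaScreen.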

Question: Which outcome [1] does the source give for `COC(=O)CC1=NN(c2nc(C)cc(C)n2)C(=O)C1` here?
Answer: inactive

Question: Which Potency [2] does the source give for `N=C(N)SCC(=O)O` here?
Answer: > 11.4 µM

Question: And the activity change, negative = inhibition [3]?
Answer: -10.2%

Question: And the activity change, negative = inhibition [4]?
Answer: -10.2% [at 2.29 µM]

Question: What about the activity change, negative = inhibition [5] of the same compound?
Answer: 6.44%

Question: And the activity, negative = inhibition [6]?
Answer: -4.57%

Question: And the Potency [7]?
Answer: > 46 µM

Question: What about the Potency [8] of the same compound?
Answer: > 9.22 µM

Question: And the Potency [9]?
Answer: inactive

Question: Which results are given for `CS[C@@H](CC(=O)O)C(=O)O`?
Answer: Potency [2]: > 11.4 µM; activity change, negative = inhibition [3]: 2.29%; Potency [4]: inactive; activity change, negative = inhibition [5]: 3.57%; activity, negative = inhibition [6]: 2.44%; Potency [7]: > 46 µM; Potency [8]: > 9.22 µM; Potency [9]: inactive

Question: What does the source list for `Cc1ccc(-[n+]2cc(=O)o[nH]2)cc1`?
Answer: Potency [2]: > 11.4 µM; activity change, negative = inhibition [3]: 4.74%; Potency [4]: 3.98 µM (active); activity change, negative = inhibition [5]: -24.7%; activity, negative = inhibition [6]: 12.6%; Potency [7]: > 46 µM; Potency [8]: > 9.22 µM; Potency [9]: inactive
